Pol eta inh-1: inhibitors of human DNA polymerase eta | recombinant Pol eta, fluorescent DNA replication assay | Q9Y253 | 390,000 compounds, 1.2% hits | Potency, µM (series often up to 114 µM), without a hit: at the highest dose activity change, negative = inhibition, hits mostly inhibitors; further: potency means the concentration at half of the fitted maximal effect; on the % scale 0 is the no-effect control and ±100 the full control effect
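Fluorescent replication assay: 50 nM final substrate added after a 15 min room-temperature compound preincubation with 10 nM enzyme. Signal taken at 0 min and again at 10 min.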
FEN1 inhibitor: human FEN1 inhibition | Recombinant FEN1 flap cleavage, fluorescence, 15 min | Potency, µM (top dose mostly 114 µM), without a hit: at the highest dose activity change, negative = inhibition, most hits filed as inhibitors | 390,000 compounds, 0.35% hits | AID 588795; further: potency means the concentration at half of the fitted maximal effect; on the % scale 0 is the no-effect control and ±100 the full control effect; nearly all actives have a fitted effect of over 65% in size
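Quantitative HTS format: each compound was titrated, incubated with 10 nM nuclease for 15 min at room temperature, then challenged with flap substrate at 50 nM final. Signal change over 15 min gave concentration–effect curves.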
PI5P4K alpha inh: blocks human PI5P4K alpha kinase activity; P48426; PI5P4Kalpha enzyme, ADP-Glo luminescence, 60 min; active compounds read low; max response, %; 330,000 compounds, 1.2% hits; AID 652105; active means max response of -50% or lower; inconclusive means between -30% and -50%; inactive means -30% or higher; further: value at the top dose of about 77 µM; on the % scale 0 is the no-effect control and ±100 the full control effect
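Human PI5P4Kalpha with substrate in 0.038 M HEPES pH 7.4, 0.28 mM EGTA, 0.1% CHAPS, 5% DMSO; reaction started with 5 microM ATP (final), 60 min at room temperature. ADP formed read by ADP-Glo luminescence.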
POLB inh: blocks human DNA polymerase beta activity. Pol beta primer extension/strand displacement, fluorescence kinetic. Potency, µM (highest dose often 114 µM), without a hit: at the top dose activity change, negative = inhibition, actives largely listed as inhibitors. 340,000 compounds, 1.3% hits; further: potency means the concentration at half of the fitted maximal effect; on the % scale 0 is the no-effect control and ±100 the full control effect
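Preincubation: enzyme (10 nM) with compound, 15 min, RT. Reaction: substrate added to 50 nM final. Reads: 0 and 10 min. Analysis: normalized, Hill fit.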
POLK inh: blocks human DNA polymerase kappa activity | Potency, µM (highest dose often 107 µM), without a hit: top-dose activity, negative = inhibition, usual class: inhibitors | Q9UBT6 | purified Pol kappa, fluorescent DNA synthesis assay, 10 min | 400,000 compounds, 0.53% hits | AID 588579; further: potency means the concentration at half of the fitted maximal effect; on the % scale 0 is the no-effect control and ±100 the full control effect
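Activity was followed as the change in fluorescence between reads at 0 and 10 min after starting the reaction with 50 nM substrate. Beforehand, 10 nM polymerase had been preincubated with compound for 15 min at room temperature.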
POLI inh: DNA polymerase iota (human) inhibition. Q9UNA4. Pol iota fluorescent replication assay, 10 min. Potency, µM (doses to about 115 µM), without a hit: at the highest dose activity, negative = inhibition, usual class: inhibitors. 390,000 compounds, 1% hits; further: potency means the concentration at half of the fitted maximal effect
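Pol iota at 10 nM preincubated 15 min with compounds at room temperature; reaction started with fluorescent substrate, 50 nM final. Fluorescence read kinetically at 0 and 10 min; buffer-only wells as negative control.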
GALK inh confirm: confirmation of human galactokinase (GALK) inhibitors | shares compounds with Pol eta inh-1 | purified GALK, Kinase-Glo ATP depletion luminescence | Potency, µM (titrated, usually from 115 µM), for inactives: at the top dose activity, negative = inhibition, hits mostly inhibitors | 150 compounds, 70% hits | AID 2015
Redox cycling: redox cycling activity in phenol red-HRP assay | shares compounds with Pol eta inh-1 | Potency, µM (series often up to 115 µM), for inactives: at the top dose activity change, negative = H2O2 signal, actives largely listed as inhibitors | Phenol red-HRP H2O2 redox cycling, absorbance 600 nm | 150 compounds, 40% hits
HEK293 viability: counter-screen for GALK inhibitors: HEK293 cell cytotoxicity; shares compounds with Pol eta inh-1; HEK-293 viability, ATP luminescence (CellTiter-Glo), 24/48 h; Potency, µM (doses to about 46.1 µM), for the others: top-dose activity change, negative = cytotoxicity, usual class: inhibitors; 170 compounds, 10% hits; AID 2547; further: potency means the concentration at half of the fitted maximal effect; on the % scale 0 is the no-effect control and ±100 the full control effect
Pol eta inh-2: confirmation of human DNA polymerase eta inhibitors | shares compounds with Pol eta inh-1 | Pol eta primer extension, TAMRA/BHQ fluorescence, 10 min | Potency, µM, hits mostly inhibitors | 2,600 compounds, 64% hits; further: potency means the concentration at half of the fitted maximal effect
* hit, by the source's call; [ ] = dose if it differs, or a comment. Only some compounds are listed: those with a hit (about 2.8% of all), similar ones and a draw of the others. Unless noted, the call rests on the fitted dose curve; in most records, active means well fitted curve in the direction sought with a large enough effect; inconclusive means small, poorly fitted or top-dose-only effect, or another doubt; inactive means no such curve, though single readings can be large; an effect the other way counts as inactive or inconclusive.

Results for CC(=C/C(=O)O)/C=C/c1ccco1 ?
Pol eta inh-1: inconclusive; FEN1 inhibitor: -15%; PI5P4K alpha inh: -9; POLB inh: inconclusive; POLK inh: inconclusive; POLI inh: 89µM*; Pol eta inh-2: inconclusive

What do the screens show for `O=C(/C=C/c1ccco1)N1CCN(S(=O)(=O)c2cccc([N+](=O)[O-])c2)CC1`?
Pol eta inh-1: -9%; FEN1 inhibitor: -2%; PI5P4K alpha inh: -6; POLK inh: -18%; POLI inh: -21%

What do the screens show for `Cc1cccc(/C=C/C(=O)c2cc(Br)ccc(=O)c2O)c1`?
Pol eta inh-1: 32µM*; FEN1 inhibitor: inconclusive; PI5P4K alpha inh: inconclusive; POLB inh: inconclusive; POLK inh: inconclusive; POLI inh: 0.89µM*; Pol eta inh-2: inconclusive

What do the screens show for `O=c1c(C(c2c(O)nc3n(c2=O)CCS3)c2cccc3ccccc23)c(O)nc2n1CCS2`?
Pol eta inh-1: 22µM*; FEN1 inhibitor: -4%; PI5P4K alpha inh: -76*; POLB inh: inconclusive; POLK inh: 40µM*; POLI inh: inconclusive; Pol eta inh-2: inconclusive

How did CCOC(=O)c1cc2c(=O)n3ccccc3nc2n(Cc2ccco2)c1=NC(=O)c1ccc(C)c(C)c1 do in these assays?
Pol eta inh-1: -13%; FEN1 inhibitor: -20%; POLB inh: -20%; POLK inh: -23%; POLI inh: inconclusive

What do the screens show for `O=C(CCc1nnc2ccc(NCc3ccco3)nn12)Nc1ccccn1`?
Pol eta inh-1: 28µM*; FEN1 inhibitor: 7%; PI5P4K alpha inh: -24; POLB inh: inconclusive; POLK inh: 5%; POLI inh: 20%; Pol eta inh-2: inconclusive

How did Cc1ccc(NC(=O)CCc2nc3sc4c(c3c(=O)[nH]2)CCCC4)c(Br)c1 do in these assays?
Pol eta inh-1: 25µM*; FEN1 inhibitor: -3%; PI5P4K alpha inh: -66*; POLK inh: inconclusive; POLI inh: 40µM*; Pol eta inh-2: 85*

What do the screens show for `O=C(NCCc1ccccc1)c1ccc2c(=O)[nH]c3c(C(=O)NCC4CCCO4)sc(=S)n3c2c1` (stereo unspecified)?
Pol eta inh-1: -7%; FEN1 inhibitor: inconclusive; PI5P4K alpha inh: -11; POLB inh: 14%; POLK inh: inconclusive; POLI inh: inconclusive; GALK inh confirm: 38µM*; Redox cycling: -1%; HEK293 viability: 9%

How did O=C(c1cccc(C(F)(F)F)c1)N1CCN(CCc2ccccc2)CC1 do in these assays?
Pol eta inh-1: -21%; FEN1 inhibitor: 11%; PI5P4K alpha inh: -3; POLB inh: 56%; POLK inh: -2%; POLI inh: -9%

Results for CC(/C=C/c1ccc(Cl)o1)=C\C(=O)O ?
Pol eta inh-1: 22µM*; FEN1 inhibitor: 4%; PI5P4K alpha inh: -19; POLB inh: 32µM*; POLK inh: -26%; POLI inh: inconclusive; Pol eta inh-2: 48*

Screening results (PubChem)
